IL1B secr inh: inflammasome signaling inhibition, IL-1 beta readout | hit rate 4.7% among 360,000 | THP-1 LPS/ATP IL-1B secretion, AlphaLISA, 16 h; stronger effect = lower value | activity change, % at 57.5 µM; in the data active means activity change below about -50%; inconclusive means mostly about -30% to -49%
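THP-1 cells pretreated 1 hr with compounds (up to 57.5 uM final), then stimulated with LPS (250 ng/mL final) plus ATP (1.25 mM final); secreted IL-1B measured by AlphaLISA after 16 hr, decreased signal indicating inhibition.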
HepG2 tox: HepG2 cytotoxicity, counter-screen for TGF-b inhibitors. HepG2 CAGA-GFP viability, ATP luminescence, 18 h. Potency, µM (series often up to 46.1 µM), most hits filed as cytotoxic. hit rate 0.76% among 410,000
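HepG2 CAGA-GFP cells (1000/well, DMEM with 1% FBS) received compound, then TGF-beta at 500 pg/mL final, and were incubated 18 hours at 37 degrees C. Viability was read by CellTiter-Glo luminescence. Media-only wells were set as complete cell-killing and DMSO as no toxicity.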
ATXN2 expr inh: inhibitors of ATXN2 expression. HEK-293 ATXN2-luciferase reporter, luminescence, 24 h. Potency, µM (highest dose often 57 µM), hits mostly inhibitors. hit rate 0.72% among 360,000. AID 1745845; further: nearly all actives have a fitted effect of over 55% in size
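qHTS (up to 57 uM final) was run with 24 h compound exposure of reporter cells at 37 °C. Each well was multiplexed: SteadyGlo luminescence measured ATXN2-luciferase expression after a fluorogenic Gly-Phe-AFC viability readout (25 uM final).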
TGFb SMAD3 inh: blocks TGF-b signaling. Potency, µM (doses to about 46.1 µM), hits mostly inhibitors. hit rate 1.2% among 410,000. AID 588855. HepG2 CAGA-GFP TGF-b/SMAD3 reporter, GFP fluorescence, 18 h; TGF-beta stimulated, 500 pg/mL final; further: nearly all actives have a fitted effect of over 65% in size
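First, reporter cells (HEPG2 CAGA-GFP) rested 2 h at 37 degrees C. Next, compounds were pinned in and TGF-beta added to 500 pg/mL final. After 18 h, GFP was imaged per cell and summed per well.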
S2 tox: cell viability loss in ATXN counter-screen; S2 cells (HEK-293 line with an ATXN2-luciferase reporter) viability, CellTiter-Fluor protease fluorescence, 24 h; hit rate 0.49% among 400,000; Potency, µM (doses to about 56.7 µM), actives largely listed as cytotoxic; further: nearly all actives have a fitted effect of over 40% in size
Of the large screens only hits and unclear results are named; the others gave an inactive call; ! = not confirmed by another sample. An excerpt weighted towards active compounds, which were near 5.7% of everything screened. Unless noted, the call rests on the fitted dose curve; in most records, active means well fitted curve in the direction sought with a large enough effect; inconclusive means small, poorly fitted or top-dose-only effect, or another doubt; inactive means no such curve, though single readings can be large; an effect the other way counts as inactive or inconclusive.

CC(=O)[C@@]1(O)CC[C@H]2[C@@H]3CCC4=CC(=O)CC[C@]4(C)C3(F)[C@@H](O)C[C@@]21C (some centres not stated)	none (no result: IL1B secr inh, HepG2 tox, ATXN2 expr inh, TGFb SMAD3 inh)
CC(Cc1ccccc1)NC(=O)/C=C/c1ccc(Cl)cc1 (configuration not stated)	IL1B secr inh -54.3, S2 tox inconclusive
CC1=CC2/C=C(\C)CCC(O)C(O)/C=C/C(=O)C23C(=O)NC(CC(C)C)C3C1C (configuration not stated)	IL1B secr inh -105.9, ATXN2 expr inh inconclusive, TGFb SMAD3 inh 3.16µM (no result: S2 tox)
CCN(CC)c1ccc(/C=C/[N+](=O)[O-])cc1	TGFb SMAD3 inh inconclusive
O=C1NC(=O)N(c2cccc(Cl)c2)C(=O)/C1=C\c1ccc(Sc2nc3ccccc3[nH]2)o1	none
O=C1NCN(c2ccccc2)C12CCN(C(CCc1ccccc1)c1nnnn1C1CCCC1)CC2 (configuration not stated)	IL1B secr inh inconclusive, ATXN2 expr inh inconclusive, TGFb SMAD3 inh 11.2µM, S2 tox 31.6µM
COc1ccccc1-c1nn2c(=O)cc(CN3CCN(C(=O)Nc4ccc(C)cc4Cl)CC3)nc2s1	S2 tox inconclusive (no result: IL1B secr inh)
CC(C)c1ccc(C(O)P(=O)(OCc2ccccc2)c2ccc(N(C)C)cc2)cc1 (configuration not stated)	IL1B secr inh inconclusive, TGFb SMAD3 inh inconclusive, S2 tox inconclusive
Cc1cccc(NC(=O)Cn2cc(C(=O)c3ccccc3)c3ccccc32)c1C	none (no result: IL1B secr inh)
CCOC(=O)C(C)Oc1cc(C)cc2oc(=O)c3c(c12)CCCC3 (configuration not stated)	none
CCN(C(=O)Cn1c(=O)oc2cc(S(=O)(=O)N3CCCCCC3)ccc21)c1cccc(C)c1	none (no result: IL1B secr inh, ATXN2 expr inh, TGFb SMAD3 inh, S2 tox)
COc1ccc(CNCCc2c[nH]c3ccccc23)c(OC)c1C	S2 tox inconclusive (no result: IL1B secr inh)
O=c1c2ccccc2nc2n1CCS2(=O)=O	IL1B secr inh -89, TGFb SMAD3 inh inconclusive
O=c1oc2ccccc2c(O)c1Cc1c(O)c2ccccc2oc1=O	none (no result: IL1B secr inh, HepG2 tox, TGFb SMAD3 inh)
CC(C)CCn1c(=O)c(C(=O)Nc2ccccc2S(N)(=O)=O)c(O)c2ccccc21	TGFb SMAD3 inh 20µM
O=C(NN=Cc1ccc(N(CCCl)CCCl)cc1Cl)c1cccnc1	ATXN2 expr inh inconclusive, TGFb SMAD3 inh 5.01µM, S2 tox inconclusive
Cc1ccccc1S(=O)(=O)N1C[C@H]2[C@H]3C(=O)N(C4CCCCC4)C(=O)[C@H]3CC(=O)[C@H]2[C@@H]1c1ccc(Cl)cc1	IL1B secr inh inconclusive, TGFb SMAD3 inh inconclusive
CCc1nnc(NC(=O)CCc2nc(C3=CCN(C)CC3)no2)s1	IL1B secr inh -54
COc1ccc2c(c1)C(c1ccc(N(CCCl)CCCl)cc1)=NCC2	IL1B secr inh -90, ATXN2 expr inh inconclusive, TGFb SMAD3 inh inconclusive, S2 tox inconclusive
C[C@@H]1O[C@@H](O[C@@H]2C=C3CC[C@@H]4C(CC[C@]5(C)[C@@H](c6ccc(=O)oc6)CC[C@]45O)[C@@]3(C)CC2)[C@H](O)[C@H](O)[C@H]1O (some centres not stated)	IL1B secr inh -56, TGFb SMAD3 inh 0.28µM, S2 tox inconclusive
CCCC(C)c1nnc(NC(=O)CCS(=O)(=O)c2ccccc2)s1 (configuration not stated)	IL1B secr inh -96, TGFb SMAD3 inh inconclusive
ClCCN(CCCl)c1ccc(C2=NCCc3ccccc32)cc1	IL1B secr inh -78, TGFb SMAD3 inh inconclusive, S2 tox inconclusive
Cc1cccc(N(C)S(=O)(=O)c2cc(-c3cnc(C4CC4)o3)ccc2C)c1	TGFb SMAD3 inh inconclusive (no result: IL1B secr inh)
Cc1ccc(Cn2cc(C=O)c(-c3ccc(C)cc3)n2)cc1	IL1B secr inh -58, TGFb SMAD3 inh inconclusive
O=C(NC1CC1)c1cn(Cc2ccccc2)nc1-c1ccccc1	none
CCCCCc1cc(O)c2c3c(c(=O)oc2c1)CN(C)CC3	IL1B secr inh -56.8, HepG2 tox 10µM, TGFb SMAD3 inh inconclusive
O=Nc1c(-c2ccccc2)n(O)[n+]([O-])c1-c1ccccc1	S2 tox inconclusive (no result: ATXN2 expr inh)
Cc1cc(N(CCCl)CCCl)ccc1C=NNC(=O)c1cccnc1	ATXN2 expr inh 1.78µM
O=C1NCN(c2ccccc2)C12CCN(C(CCc1ccccc1)c1nnnn1C1CCCCC1)CC2 (configuration not stated)	IL1B secr inh -55.7, ATXN2 expr inh inconclusive, TGFb SMAD3 inh 12.6µM, S2 tox inconclusive
CCc1ccc(NC(=O)c2ccc3oc(=O)n(Cc4ccccc4)c3c2)cc1	TGFb SMAD3 inh inconclusive, S2 tox inconclusive (no result: IL1B secr inh)
CN(CCc1ccccc1)Cc1c[nH]c2ccccc12	IL1B secr inh -67.2, HepG2 tox 11.2µM, TGFb SMAD3 inh 14.1µM, S2 tox inconclusive (no result: ATXN2 expr inh)
Cc1ccc(S(=O)(=O)N2CC2(C)CCl)cc1 (configuration not stated)	IL1B secr inh -68.7 (no result: ATXN2 expr inh)
CC(Cc1ccccc1)NCCCCl (configuration not stated)	none (no result: IL1B secr inh, HepG2 tox, TGFb SMAD3 inh)
CC(C)CCOC(=O)c1c(N)n(CC2CCCO2)c2nc3ccccc3nc12 (configuration not stated)	IL1B secr inh -65, TGFb SMAD3 inh 11µM
O=C1NC(=O)N(c2ccccc2)C(=O)/C1=C/c1ccc(Sc2ccccc2)o1	IL1B secr inh -101.0, ATXN2 expr inh 25.1µM, S2 tox inconclusive
COc1ccccc1CNc1nc(NCc2ccccc2SC)c2sccc2n1	IL1B secr inh -99, ATXN2 expr inh inconclusive, TGFb SMAD3 inh inconclusive, S2 tox inconclusive
C[N+]1(C)[C@@H]2CC[C@H]1CC(OC(=O)C(c1ccccc1)c1ccccc1)C2 (some centres not stated)	none (no result: ATXN2 expr inh)
Cc1cccc(NC(=O)Cn2cc(C(=O)c3ccccc3)c3ccccc32)c1	TGFb SMAD3 inh 10µM (no result: IL1B secr inh, ATXN2 expr inh, S2 tox)
O=P(Nc1c(Cl)cccc1Cl)(c1ccccc1)c1nc2c(s1)CCCC2 (configuration not stated)	IL1B secr inh -61
CCOc1c(Cl)cc(CNCCc2c[nH]c3ccccc23)cc1OC	IL1B secr inh -86.9, TGFb SMAD3 inh inconclusive (no result: ATXN2 expr inh, S2 tox)
CCOc1cc(-c2c(C#N)c(=O)[nH]c3c2c(C)nn3-c2ccc(F)cc2)ccc1O	TGFb SMAD3 inh inconclusive
Cc1ccc(-c2nnc(Nc3ccc(O)cc3)c3ccccc23)cc1S(=O)(=O)N1CCOCC1	ATXN2 expr inh inconclusive, TGFb SMAD3 inh inconclusive, S2 tox inconclusive (no result: IL1B secr inh)
COc1ccccc1NC(=O)Cn1c(=O)n(-c2cccc(Cl)c2)c(=O)c2sc3ccccc3c21	none (no result: IL1B secr inh)
COc1ccc2nc(NC(=O)CCc3nc(C4=CCN(C)CC4)no3)sc2c1	none
CC1[C@H]2Cc3ccc(O)cc3[C@]1(C)CCN2CCc1ccccc1 (some centres not stated)	IL1B secr inh -55.6
c1ccc(N2CCNCC2)cc1	none (no result: IL1B secr inh, HepG2 tox, TGFb SMAD3 inh)

Assay outcomes deposited in PubChem BioAssay by National Center for Advancing Translational Sciences (NCATS).
